Consider 51 compounds from ChEMBL document CHEMBL3988442, “University of Dundee, Small-Polar-MMV Screening Library” (2021).

Hit rate of the full screen: of about 48,000 compounds, about 13,000 (27%) showed an effect of 50% or more. The list shows a part of the results.

For this assay, the system named is Wolbachia pipientis. Kind of assay: Anti-Wolbachia Cell-Based Screen. The assay is classed as functional. On the set-up: scale not given: in the data most compounds retested in dose-response had high values. Particulars: 5 µM.
For `CCS(=O)(=O)N1CCn2cc(CN(C)Cc3ccco3)nc2C1`, the “Percent Effect” value is listed as -9.31%.
The same measure for `CC(C)=CCS(=O)(=O)Cc1nc(C(C)C)no1`: -0.5421%; for `CC(C)OCCN1CCN(C(=O)c2cccc(-n3cccn3)n2)CC1`: -4.895%; for `O=C(c1cnn[nH]1)N(Cc1ccncc1)CC1CCCO1` (stereo unspecified): -2.849%.
The result for `Cc1nc(CN(C)c2nc3c(cnn3C(C)(C)C)c(=O)[nH]2)cs1` reads 2.09%.
The same measure for `CN(C)C(=O)[C@H]1C[C@H]2OCC[C@H]2N(Cc2ccc(F)cc2)C1.O=C(O)C(F)(F)F`: -2.638%; for `CN1C(=O)CC2(CCN(S(=O)(=O)C3CC3)CC2)c2ccccc21`: 18.32%.
Turning to `O=C(NCc1nncn1C1CC1)C1(c2ccc(F)cc2)CCCC1`, the “Percent Effect” value was determined as -0.2127%.
Regarding `Cc1nc2ncccn2c1C(=O)N1CCc2[nH]cnc2C1`, the “Percent Effect” value is recorded as 16.62%.
The same measure for `CCOCC(=O)N1Cc2[nH]nc(COCC3CC3)c2C1.O=C(O)C(F)(F)F`: -0.4061%; for `NC(=O)c1ccc(CNCC2CCN(CCO)CC2)cc1`: 2.18%.
The same measure for `CN(C)C(=O)c1ccc(N2CCC3(CCC(=O)N(CCO)C3)CC2)nc1`: -10.7%; for `O=C(NCc1cccc(F)c1)N1CCC2(CC(=O)N(c3ccsc3)C2)C1` (stereo unspecified): 6.273%.
Consider `O=C(Cc1ccc(O)c(F)c1)N1CCC2(CCNCC2)CC1`, for which the “Percent Effect” value was 3.875%.
As to `CCn1ncnc1CN1CCC(CNC(=O)c2cccnc2O)C1` (stereo unspecified), the “Percent Effect” value is reported as 102.6%.
Turning to `CC(C)n1nc(CN(C)C)c2c1CN(C(=O)CC1CC1)CC2.O=C(O)C(F)(F)F`, the “Percent Effect” value is -12.31%.
The result for `Cc1cn(-c2ccccc2)nc1NS(=O)(=O)c1cccc(C(=O)O)c1` reads 12.37%.
Regarding `O=C(O)C(F)(F)F.O=C(c1cccs1)N1CCC[C@]2(C[C@@H](OCc3ccncc3)CO2)C1`, the “Percent Effect” value was -0.9808%.
The same measure for `OC(CNC1CCOCC1)c1cccc(OCc2ccccc2)c1` (stereo unspecified): 100.2%; for `CC(=O)c1cc(CC(=O)NCc2cccc(F)c2F)cs1`: -6.344%.
The result for `CC1c2ncc(CNC(=O)C3CC3)n2CCN1Cc1ccsc1.O=C(O)C(F)(F)F` (stereo unspecified) reads 96.09%; that for `CS(=O)(=O)NC1(CCc2ccc(NC(=O)C3CC3)nc2)CCCCC1`, 95.32%.
The result for `NC(=O)c1cc(C2CCCN(C(=O)CCc3ccncc3)C2)n[nH]1` (stereo unspecified) reads 120%.
With `O=C(O)C(F)(F)F.O=C(O)C(F)(F)F.c1csc(CN2Cc3nc(CN4CCCC4)oc3C2)c1`, the “Percent Effect” value came to 109.9%.
The result for `O=c1c2c(ncn1CCO)nc1n2CCC1` reads 3.555%; that for `CN(CCc1cnn(C)c1)C(=O)Cn1c(=O)[nH]c2ccccc21`, 117.9%; that for `COc1ccc2c(c1)CN(Cc1nc3ccsc3c(=O)[nH]1)CC2`, -2.354%.
The same measure for `Cc1cccc(-c2c[nH]c(C3CCCN3C(=O)c3cc(C)n[nH]3)n2)c1` (stereo unspecified): 16.57%; for `CC(=O)Nn1ccc2c(nnc3c(-c4ccc(F)cc4)cnn32)c1=O`: 91.05%; for `Cc1nc(C(C)C)sc1C(=O)N(C)Cc1nc(-c2ccccn2)no1`: -7.076%.
The same measure for `O=C(COCc1ccccc1Cl)N1CCCC(n2cccn2)C1` (stereo unspecified): 1.04%.
Consider `O=C1c2cccnc2OC(CN2CCOCC2)CN1C1CCC1` (stereo unspecified), for which the “Percent Effect” value was determined as 113.2%.
The same measure for `O=C(O)C(F)(F)F.O=C(c1ccco1)N1C[C@@H]2[C@@H](C1)OCC(=O)N2Cc1cccnc1`: -32.49%; for `CN(C)CCn1ccc(NC(=O)NC(C)(C)c2nccs2)n1`: 4.261%; for `CSCC[C@@H](CO)NC(=O)c1ccc2nc(NS(C)(=O)=O)sc2c1`: 89.36%.
The same measure for `CCC(Nc1ccc(CCN2CCCCC2)cc1)C(N)=O` (stereo unspecified): 104.3%.
The same measure for `Cc1ccccc1C(=O)N1C[C@@H]2OCCN(c3ncccn3)[C@@H]2C1.O=C(O)C(F)(F)F`: 105.7%; for `CNC(=O)[C@H]1C[C@@H]2CCN(CCc3ccccc3)C[C@@H]2O1.O=C(O)C(F)(F)F`: -33.06%.
As for `O=C(Nc1ccccc1)C1CN(Cc2cccs2)CC12CCOCC2` (stereo unspecified), the “Percent Effect” value is given as 0.5273%.
The result for `Cn1cc(-c2nnn3c2COC(CNCc2nccs2)C3)cn1` (stereo unspecified) reads 7.882%; that for `CCCN1CCC(c2nc3ccc(NCc4ccccc4)cn3n2)CC1.O=C(O)C(F)(F)F.O=C(O)C(F)(F)F`, -22.92%; that for `Cc1cc(C(=O)N2C[C@@H](CN(C)CCN(C)C)[C@@H](CO)C2)nc(C)n1`, -17.75%.
The result for `CCC(Nc1nc(C(C)C)nc2c1cnn2C)c1ccc(O)cc1` (stereo unspecified) reads -13.26%.
The result for `COCc1cncc2c1CCN(C(=O)c1cccc(C#N)c1)C2.O=C(O)C(F)(F)F` reads 95.5%.
As for `Cc1csc(C2CCCCN2C(=O)CCCn2cncn2)n1` (stereo unspecified), the “Percent Effect” value is listed as -9.865%.
The same measure for `Cc1cn2c(CN(C)C(=O)c3nccnc3N)c(C)nc2s1`: -5.585%.
The result for `CC(Cn1cccn1)NC(=O)NCc1ccc(S(N)(=O)=O)cc1` (stereo unspecified) reads 4.625%; that for `Cc1ccc2c(c1)nc1n2[C@@H](CNC(=O)c2cncnc2)COC1`, -17.88%; that for `COC(=O)CC1C(=O)NCCN1c1nc2c(s1)c(C)nn2C` (stereo unspecified), -2.847%.
The same measure for `COc1ccccc1NC(=O)NC(C)c1nc[nH]n1` (stereo unspecified): -1.106%.
As to `O=C(NCc1ccccn1)NC1CCCN(c2ncccn2)C1` (stereo unspecified), the “Percent Effect” value is recorded as 20.37%.
